Source: article PMC7862700, “An all-to-all approach to the identification of sequence-specific readers for epigenetic DNA modifications on cytosine”

Experiments:
Test in all cases: DAPPL (digital affinity profiling via proximity ligation, sequencing); 10 mM Tris-HCl pH 7.5, 50 mM NaCl, 1 mM DTT, 4% glycerol, room temperature, 30 min; GST-TFs on glutathione beads, 16-mer random dsDNA library, 0.1% formaldehyde crosslink after washing; high values mean tight binding
FLI1 = biological target: T1, FLI1 (Homo sapiens, UniProt Q01543 1-452); conditions: protein: recombinant; tags: N-terminal GST; dsDNA, one strand shown
T1 sequence: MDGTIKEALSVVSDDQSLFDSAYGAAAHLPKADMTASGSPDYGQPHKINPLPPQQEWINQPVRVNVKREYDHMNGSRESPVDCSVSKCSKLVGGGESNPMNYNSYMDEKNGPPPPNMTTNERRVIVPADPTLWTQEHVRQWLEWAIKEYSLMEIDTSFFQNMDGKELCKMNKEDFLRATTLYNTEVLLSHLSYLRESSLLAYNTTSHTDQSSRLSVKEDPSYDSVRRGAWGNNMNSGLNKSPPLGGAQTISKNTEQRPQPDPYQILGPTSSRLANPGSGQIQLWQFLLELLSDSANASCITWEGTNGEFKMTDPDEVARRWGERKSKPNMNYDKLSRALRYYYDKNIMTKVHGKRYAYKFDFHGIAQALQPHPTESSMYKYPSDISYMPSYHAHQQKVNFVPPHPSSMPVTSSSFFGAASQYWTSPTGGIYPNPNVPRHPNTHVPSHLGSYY
Method in brief: (§1)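 GST fusions of human transcription factors were expressed in yeast and captured with glutathione beads. Once given DNA barcodes and pooled alongside a tag-only sample, they were incubated for 30 min at room temperature with 200 nmole of a random double-stranded 16-mer DNA library in Tris/NaCl/DTT/glycerol buffer, then washed, crosslinked (0.1% formaldehyde), proximity-ligated, PCR-amplified and sequenced on an Illumina NextSeq500. The binding signal of each hexamer is its read frequency for a factor divided by its frequency for the tag-only sample.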

ELK1 = biological target: T2, ELK1 (Homo sapiens, UniProt P19419 1-428); conditions: protein: recombinant; tags: N-terminal GST; dsDNA, one strand shown
T2 sequence: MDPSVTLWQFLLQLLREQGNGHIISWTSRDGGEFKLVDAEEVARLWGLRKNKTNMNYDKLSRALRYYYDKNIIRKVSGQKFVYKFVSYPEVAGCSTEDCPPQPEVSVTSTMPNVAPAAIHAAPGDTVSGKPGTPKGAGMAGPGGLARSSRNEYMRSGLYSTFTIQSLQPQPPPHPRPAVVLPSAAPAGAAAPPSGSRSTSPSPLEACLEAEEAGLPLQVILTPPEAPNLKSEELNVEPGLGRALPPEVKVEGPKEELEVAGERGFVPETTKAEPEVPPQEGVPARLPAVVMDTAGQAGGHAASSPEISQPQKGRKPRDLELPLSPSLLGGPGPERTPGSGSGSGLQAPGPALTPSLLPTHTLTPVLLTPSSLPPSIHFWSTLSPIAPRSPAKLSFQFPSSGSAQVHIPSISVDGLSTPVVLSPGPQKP
Method in brief: as §1

GABPA = biological target: T3, GABPA (Homo sapiens, UniProt Q06546 1-454); conditions: protein: recombinant; tags: N-terminal GST; dsDNA, one strand shown
T3 sequence: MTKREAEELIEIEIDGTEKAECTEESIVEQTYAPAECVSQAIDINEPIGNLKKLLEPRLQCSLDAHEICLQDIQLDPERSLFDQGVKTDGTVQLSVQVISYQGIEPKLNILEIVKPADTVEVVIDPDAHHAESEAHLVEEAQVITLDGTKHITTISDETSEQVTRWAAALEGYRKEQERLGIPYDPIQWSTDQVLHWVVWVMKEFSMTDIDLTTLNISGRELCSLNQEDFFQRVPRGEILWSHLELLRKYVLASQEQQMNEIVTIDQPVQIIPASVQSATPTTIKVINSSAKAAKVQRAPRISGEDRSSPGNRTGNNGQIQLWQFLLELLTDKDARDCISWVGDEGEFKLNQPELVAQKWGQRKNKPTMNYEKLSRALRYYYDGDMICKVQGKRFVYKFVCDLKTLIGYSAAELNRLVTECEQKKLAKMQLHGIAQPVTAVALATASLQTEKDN
Method in brief: as §1

ERG = biological target: T4, ERG (Homo sapiens, UniProt P11308 1-479); conditions: protein: recombinant; tags: N-terminal GST; dsDNA, one strand shown
T4 sequence: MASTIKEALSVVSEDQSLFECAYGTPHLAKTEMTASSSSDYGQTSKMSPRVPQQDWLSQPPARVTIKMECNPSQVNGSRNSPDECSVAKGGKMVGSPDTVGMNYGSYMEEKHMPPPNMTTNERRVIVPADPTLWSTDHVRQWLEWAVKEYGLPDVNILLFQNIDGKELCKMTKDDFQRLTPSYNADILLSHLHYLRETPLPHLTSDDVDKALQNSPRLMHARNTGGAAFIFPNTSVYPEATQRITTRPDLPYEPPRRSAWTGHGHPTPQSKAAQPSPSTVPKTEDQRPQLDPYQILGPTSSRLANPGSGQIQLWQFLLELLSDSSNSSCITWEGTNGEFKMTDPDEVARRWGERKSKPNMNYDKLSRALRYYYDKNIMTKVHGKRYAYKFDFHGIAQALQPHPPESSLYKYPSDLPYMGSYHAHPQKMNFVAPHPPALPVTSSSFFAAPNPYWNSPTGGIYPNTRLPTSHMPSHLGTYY
Method in brief: as §1

ELF1 = ELF1 (Homo sapiens, UniProt P32519 1-619); conditions: protein: recombinant; tags: N-terminal GST; dsDNA, one strand shown
Sequence of ELF1 (P32519 whole entry): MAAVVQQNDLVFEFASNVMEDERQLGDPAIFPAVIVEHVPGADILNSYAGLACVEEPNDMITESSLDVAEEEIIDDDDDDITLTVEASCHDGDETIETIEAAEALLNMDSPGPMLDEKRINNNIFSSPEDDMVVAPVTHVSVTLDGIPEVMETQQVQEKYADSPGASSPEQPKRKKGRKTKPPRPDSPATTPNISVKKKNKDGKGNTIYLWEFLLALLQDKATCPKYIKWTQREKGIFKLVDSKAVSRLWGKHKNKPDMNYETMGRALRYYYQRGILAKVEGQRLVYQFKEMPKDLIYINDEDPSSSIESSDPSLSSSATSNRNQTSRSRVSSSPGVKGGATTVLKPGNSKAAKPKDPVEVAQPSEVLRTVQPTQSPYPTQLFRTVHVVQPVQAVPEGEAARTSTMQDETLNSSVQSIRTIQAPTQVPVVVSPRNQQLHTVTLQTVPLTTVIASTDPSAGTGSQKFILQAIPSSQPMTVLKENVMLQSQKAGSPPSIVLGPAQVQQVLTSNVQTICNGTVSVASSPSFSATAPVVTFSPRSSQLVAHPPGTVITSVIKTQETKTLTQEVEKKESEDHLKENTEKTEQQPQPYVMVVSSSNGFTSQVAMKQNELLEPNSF
Method in brief: as §1

EHF = biological target: T5, EHF (Homo sapiens, UniProt Q9NZC4 1-300); conditions: protein: recombinant; tags: N-terminal GST; dsDNA, one strand shown
T5 sequence: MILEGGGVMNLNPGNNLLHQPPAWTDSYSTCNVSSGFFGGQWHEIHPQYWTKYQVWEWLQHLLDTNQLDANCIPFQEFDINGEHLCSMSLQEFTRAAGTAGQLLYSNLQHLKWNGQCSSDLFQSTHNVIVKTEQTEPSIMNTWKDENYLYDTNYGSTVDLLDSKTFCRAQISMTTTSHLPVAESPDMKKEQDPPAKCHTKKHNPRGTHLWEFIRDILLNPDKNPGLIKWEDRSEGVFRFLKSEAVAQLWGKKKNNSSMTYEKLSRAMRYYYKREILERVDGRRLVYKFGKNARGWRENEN
Method in brief: as §1

SPI1 = SPI1 (Homo sapiens, UniProt P17947 1-270); conditions: protein: recombinant; tags: N-terminal GST; dsDNA, one strand shown
Method in brief: as §1

SPIB = SPIB (Homo sapiens, UniProt Q01892 1-262); conditions: protein: recombinant; tags: N-terminal GST; dsDNA, one strand shown
Sequence of SPIB (Q01892 whole entry): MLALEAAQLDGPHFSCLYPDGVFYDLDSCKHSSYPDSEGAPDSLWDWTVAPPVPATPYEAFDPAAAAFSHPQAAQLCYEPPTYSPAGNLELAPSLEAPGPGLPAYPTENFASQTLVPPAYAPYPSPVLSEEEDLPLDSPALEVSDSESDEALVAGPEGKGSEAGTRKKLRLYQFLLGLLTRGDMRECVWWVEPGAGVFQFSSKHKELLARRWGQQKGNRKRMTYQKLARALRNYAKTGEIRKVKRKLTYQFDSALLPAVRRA
Method in brief: as §1

ELK3 = biological target: T6, ELK3 (Homo sapiens, UniProt P41970 1-407); conditions: protein: recombinant; tags: N-terminal GST; dsDNA, one strand shown
T6 sequence: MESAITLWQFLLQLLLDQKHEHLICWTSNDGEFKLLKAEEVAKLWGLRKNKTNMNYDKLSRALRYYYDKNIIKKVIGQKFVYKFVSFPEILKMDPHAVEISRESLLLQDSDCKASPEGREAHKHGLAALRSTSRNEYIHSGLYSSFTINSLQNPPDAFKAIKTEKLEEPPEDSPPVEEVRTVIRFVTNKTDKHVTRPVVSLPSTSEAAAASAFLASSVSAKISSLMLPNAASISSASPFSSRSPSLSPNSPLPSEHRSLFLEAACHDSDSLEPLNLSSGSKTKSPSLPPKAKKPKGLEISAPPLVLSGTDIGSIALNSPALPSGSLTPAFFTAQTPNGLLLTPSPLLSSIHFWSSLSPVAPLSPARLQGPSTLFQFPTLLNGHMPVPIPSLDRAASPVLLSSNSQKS
Method in brief: as §1

FEV = biological target: T7, FEV (Homo sapiens, UniProt Q99581 1-238); conditions: protein: recombinant; tags: N-terminal GST; dsDNA, one strand shown
T7 sequence: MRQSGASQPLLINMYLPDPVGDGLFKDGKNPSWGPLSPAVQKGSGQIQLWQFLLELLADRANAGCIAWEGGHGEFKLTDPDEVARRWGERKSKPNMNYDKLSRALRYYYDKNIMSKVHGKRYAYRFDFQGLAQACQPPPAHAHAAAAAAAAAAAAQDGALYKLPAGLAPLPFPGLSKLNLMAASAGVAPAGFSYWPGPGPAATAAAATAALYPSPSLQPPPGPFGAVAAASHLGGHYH
Method in brief: as §1

ETV5 = ETV5 (Homo sapiens, UniProt P41161 1-510); conditions: protein: recombinant; tags: N-terminal GST; dsDNA, one strand shown
Sequence of ETV5 (P41161 whole entry): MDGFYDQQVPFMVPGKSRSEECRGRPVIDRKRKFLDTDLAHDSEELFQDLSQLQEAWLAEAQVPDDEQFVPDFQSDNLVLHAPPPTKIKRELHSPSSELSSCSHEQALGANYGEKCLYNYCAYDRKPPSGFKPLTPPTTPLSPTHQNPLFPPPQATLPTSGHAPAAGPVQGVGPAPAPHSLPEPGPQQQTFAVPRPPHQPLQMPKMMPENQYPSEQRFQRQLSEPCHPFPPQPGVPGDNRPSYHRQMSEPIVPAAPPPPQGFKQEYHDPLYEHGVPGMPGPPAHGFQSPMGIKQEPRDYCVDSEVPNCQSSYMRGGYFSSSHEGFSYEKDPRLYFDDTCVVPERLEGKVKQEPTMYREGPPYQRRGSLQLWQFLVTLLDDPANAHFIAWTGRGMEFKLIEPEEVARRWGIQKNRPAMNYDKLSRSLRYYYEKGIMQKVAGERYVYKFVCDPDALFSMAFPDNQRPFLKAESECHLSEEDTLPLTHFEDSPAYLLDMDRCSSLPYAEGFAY
Method in brief: as §1

HSF1 = HSF1 (Homo sapiens, UniProt Q00613 1-529); conditions: protein: recombinant; tags: N-terminal GST; chain copies: 3; dsDNA, one strand shown
Sequence of HSF1 (Q00613 whole entry): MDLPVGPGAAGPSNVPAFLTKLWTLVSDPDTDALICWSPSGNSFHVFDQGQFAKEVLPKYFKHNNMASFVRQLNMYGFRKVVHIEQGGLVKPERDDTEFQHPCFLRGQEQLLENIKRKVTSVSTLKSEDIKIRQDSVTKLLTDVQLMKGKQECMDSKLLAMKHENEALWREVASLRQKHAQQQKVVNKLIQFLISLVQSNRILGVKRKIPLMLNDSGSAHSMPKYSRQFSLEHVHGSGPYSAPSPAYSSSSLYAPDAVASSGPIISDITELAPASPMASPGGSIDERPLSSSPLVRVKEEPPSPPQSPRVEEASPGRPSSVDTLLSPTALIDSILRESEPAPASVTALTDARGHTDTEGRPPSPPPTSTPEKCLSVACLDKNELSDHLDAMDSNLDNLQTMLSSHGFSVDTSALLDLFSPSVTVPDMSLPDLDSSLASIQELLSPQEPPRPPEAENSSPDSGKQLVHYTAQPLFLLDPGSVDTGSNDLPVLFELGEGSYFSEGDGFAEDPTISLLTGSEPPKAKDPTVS
Method in brief: as §1

SPIC = biological target: T8, SPIC (Homo sapiens, UniProt Q8N5J4 1-248); conditions: protein: recombinant; tags: N-terminal GST; dsDNA, one strand shown
T8 sequence: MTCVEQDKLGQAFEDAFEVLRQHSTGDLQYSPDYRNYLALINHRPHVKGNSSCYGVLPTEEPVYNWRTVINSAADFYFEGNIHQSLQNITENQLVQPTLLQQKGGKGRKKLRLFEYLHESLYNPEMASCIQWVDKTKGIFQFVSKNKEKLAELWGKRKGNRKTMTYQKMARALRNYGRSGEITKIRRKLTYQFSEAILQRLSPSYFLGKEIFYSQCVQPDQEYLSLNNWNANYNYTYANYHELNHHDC
Method in brief: as §1

ELF4 = ELF4 (Homo sapiens, UniProt Q99607 1-663); conditions: protein: recombinant; tags: N-terminal GST; dsDNA, one strand shown
Sequence of ELF4 (Q99607 whole entry): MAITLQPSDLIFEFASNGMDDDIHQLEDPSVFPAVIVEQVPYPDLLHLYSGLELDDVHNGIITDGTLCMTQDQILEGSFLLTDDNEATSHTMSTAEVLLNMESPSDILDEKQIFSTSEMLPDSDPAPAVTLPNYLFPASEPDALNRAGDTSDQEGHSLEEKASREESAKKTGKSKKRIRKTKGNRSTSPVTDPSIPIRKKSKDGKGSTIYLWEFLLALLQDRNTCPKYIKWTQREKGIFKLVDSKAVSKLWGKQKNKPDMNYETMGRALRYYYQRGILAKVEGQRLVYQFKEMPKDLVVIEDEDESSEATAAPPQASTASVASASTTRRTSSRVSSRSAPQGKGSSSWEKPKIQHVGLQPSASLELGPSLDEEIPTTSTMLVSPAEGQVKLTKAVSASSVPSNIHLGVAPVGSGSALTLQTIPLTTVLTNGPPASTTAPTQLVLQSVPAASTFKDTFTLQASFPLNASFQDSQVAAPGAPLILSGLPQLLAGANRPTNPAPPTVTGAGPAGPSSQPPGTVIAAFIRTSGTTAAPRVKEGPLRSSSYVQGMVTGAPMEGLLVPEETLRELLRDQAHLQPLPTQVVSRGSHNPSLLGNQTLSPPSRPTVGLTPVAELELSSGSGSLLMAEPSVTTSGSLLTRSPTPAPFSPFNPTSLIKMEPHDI
Method in brief: as §1

ELK4 = biological target: T9, ELK4 (Homo sapiens, UniProt P28324-2 1-405); conditions: protein: recombinant; tags: N-terminal GST; dsDNA, one strand shown
T9 sequence: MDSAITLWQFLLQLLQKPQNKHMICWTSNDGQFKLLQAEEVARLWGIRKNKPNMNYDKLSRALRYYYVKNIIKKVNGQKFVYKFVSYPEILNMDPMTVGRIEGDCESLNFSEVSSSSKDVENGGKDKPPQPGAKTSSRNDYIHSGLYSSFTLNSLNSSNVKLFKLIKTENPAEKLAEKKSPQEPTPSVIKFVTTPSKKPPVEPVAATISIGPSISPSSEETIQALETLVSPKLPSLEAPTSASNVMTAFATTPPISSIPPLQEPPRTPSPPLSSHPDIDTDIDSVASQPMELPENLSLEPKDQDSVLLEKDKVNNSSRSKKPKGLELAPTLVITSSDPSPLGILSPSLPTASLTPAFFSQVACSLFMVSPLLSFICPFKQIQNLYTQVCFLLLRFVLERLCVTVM
Method in brief: as §1

ETV2 = biological target: T10, ETV2 (Homo sapiens, UniProt O00321 1-342); conditions: protein: recombinant; tags: N-terminal GST; dsDNA, one strand shown
T10 sequence: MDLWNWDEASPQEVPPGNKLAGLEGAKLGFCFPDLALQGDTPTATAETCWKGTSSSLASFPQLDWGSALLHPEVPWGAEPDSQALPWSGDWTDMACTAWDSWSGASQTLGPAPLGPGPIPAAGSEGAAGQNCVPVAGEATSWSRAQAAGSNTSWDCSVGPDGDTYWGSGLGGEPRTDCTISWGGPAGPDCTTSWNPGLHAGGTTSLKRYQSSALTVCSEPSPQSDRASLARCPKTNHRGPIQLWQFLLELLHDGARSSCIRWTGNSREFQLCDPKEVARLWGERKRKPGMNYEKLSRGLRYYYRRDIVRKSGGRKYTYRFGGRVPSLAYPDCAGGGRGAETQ
Method in brief: as §1

ELF3 = biological target: T11, ELF3 (Homo sapiens, UniProt P78545 1-371); conditions: protein: recombinant; tags: N-terminal GST; dsDNA, one strand shown
T11 sequence: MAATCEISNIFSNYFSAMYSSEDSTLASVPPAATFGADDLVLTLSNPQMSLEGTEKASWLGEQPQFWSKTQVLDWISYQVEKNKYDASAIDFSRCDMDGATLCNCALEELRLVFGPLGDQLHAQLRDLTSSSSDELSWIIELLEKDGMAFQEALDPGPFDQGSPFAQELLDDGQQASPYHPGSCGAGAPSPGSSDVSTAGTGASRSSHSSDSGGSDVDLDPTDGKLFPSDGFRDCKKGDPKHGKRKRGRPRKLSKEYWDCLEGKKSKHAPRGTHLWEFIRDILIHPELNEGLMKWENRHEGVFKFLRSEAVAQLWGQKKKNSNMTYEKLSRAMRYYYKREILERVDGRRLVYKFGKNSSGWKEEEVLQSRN
Method in brief: as §1

CRX = CRX (Homo sapiens, UniProt O43186 1-299); conditions: protein: recombinant; tags: N-terminal GST; dsDNA, one strand shown
Sequence of CRX (O43186 whole entry): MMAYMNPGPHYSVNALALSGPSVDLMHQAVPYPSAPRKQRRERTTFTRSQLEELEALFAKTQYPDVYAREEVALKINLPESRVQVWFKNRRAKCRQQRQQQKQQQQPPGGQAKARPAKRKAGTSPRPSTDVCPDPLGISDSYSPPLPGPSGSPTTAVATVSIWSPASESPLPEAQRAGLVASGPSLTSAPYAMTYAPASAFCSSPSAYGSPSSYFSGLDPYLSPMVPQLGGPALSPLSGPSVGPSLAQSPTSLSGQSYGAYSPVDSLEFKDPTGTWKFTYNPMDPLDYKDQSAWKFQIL
Method in brief: as §1

ETV1 = ETV1 (Homo sapiens, UniProt P50549 1-477); conditions: protein: recombinant; tags: N-terminal GST; dsDNA, one strand shown
Sequence of ETV1 (P50549 whole entry): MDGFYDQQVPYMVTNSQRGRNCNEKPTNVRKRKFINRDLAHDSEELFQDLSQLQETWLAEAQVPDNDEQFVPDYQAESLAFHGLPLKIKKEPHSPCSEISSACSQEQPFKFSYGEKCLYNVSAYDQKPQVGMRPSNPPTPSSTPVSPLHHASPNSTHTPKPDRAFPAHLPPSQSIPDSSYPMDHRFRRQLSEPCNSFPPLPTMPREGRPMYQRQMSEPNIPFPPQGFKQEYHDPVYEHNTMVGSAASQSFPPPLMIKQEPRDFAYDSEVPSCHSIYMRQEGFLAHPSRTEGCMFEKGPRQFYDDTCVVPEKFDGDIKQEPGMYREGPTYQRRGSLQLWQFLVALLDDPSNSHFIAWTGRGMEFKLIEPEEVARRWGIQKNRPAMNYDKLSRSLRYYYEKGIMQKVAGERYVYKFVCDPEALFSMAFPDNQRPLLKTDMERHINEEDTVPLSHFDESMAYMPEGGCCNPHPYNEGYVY
Method in brief: as §1

## AAACCC
FLI1
  binding signal: 1.26 fold enrichment (6-mer frequency, TF over GST control)
ELK1
  binding signal: 1.32 fold enrichment (6-mer frequency, TF over GST control)
GABPA
  binding signal: 1.22 fold enrichment (6-mer frequency, TF over GST control)
ERG
  binding signal: 1.25 fold enrichment (6-mer frequency, TF over GST control)
ELF1
  binding signal: 1.32 fold enrichment (6-mer frequency, TF over GST control)
EHF
  binding signal: 1.27 fold enrichment (6-mer frequency, TF over GST control)
SPI1
  binding signal: 1.22 fold enrichment (6-mer frequency, TF over GST control)
SPIB
  binding signal: 1.34 fold enrichment (6-mer frequency, TF over GST control)
ELK3
  binding signal: 1.36 fold enrichment (6-mer frequency, TF over GST control)
FEV
  binding signal: 1.29 fold enrichment (6-mer frequency, TF over GST control)
ETV5
  binding signal: 1.29 fold enrichment (6-mer frequency, TF over GST control)
HSF1
  binding signal: 1.21 fold enrichment (6-mer frequency, TF over GST control)
SPIC
  binding signal: 1.2 fold enrichment (6-mer frequency, TF over GST control)
ELF4
  binding signal: 1.34 fold enrichment (6-mer frequency, TF over GST control)
ELK4
  binding signal: 1.24 fold enrichment (6-mer frequency, TF over GST control)
ETV2
  binding signal: 1.34 fold enrichment (6-mer frequency, TF over GST control)
ELF3
  binding signal: 1.42 fold enrichment (6-mer frequency, TF over GST control)
CRX
  binding signal: 1.35 fold enrichment (6-mer frequency, TF over GST control)
ETV1
  binding signal: 1.36 fold enrichment (6-mer frequency, TF over GST control)
